From the supplement of paper PMC9948646

tested on: gramicidin D channels in DC22:1PC lipid vesicles (bilayer-modifying potency); assay: initial Tl+ fluorescence quench rate relative to no-drug control (NormRate, gramicidin monomer-dimer shift) (ratio (fold of control)); higher = stronger bilayer-modifying effect (equilibrium shifted toward conducting dimers), active = 1.5 or more; conditions: 10 µM; lipid concentration 50 µM; temperature: 25 °C
Method: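 Stopped-flow fluorescence quench assay: ANTS-loaded DC22:1PC large unilamellar vesicles doped with gramicidin D (1:2000), 50 µM lipid, equilibrated 10 min with 10 µM drug (0.1% DMSO), mixed with Tl+ quench buffer at 25°C. Initial quench rate (Tl+ influx) was fitted with a modified stretched exponential and normalised to the no-drug control rate (NormRate); duplicates from two independent LUV preparations (triplicates for 7 drugs).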

Initial Tl+ fluorescence quench rate, active:
CC(C)[C@H](NC(=O)Cc1cccc2ccccc12)C(=O)Nc1cccc(C#N)c1 1.74
Cc1cc(C)c2cc(C(=O)NC3CCCCCCC3)[nH]c2c1 1.78
c1csc(-c2cnc3sc(NCC4CCOCC4)nn23)c1 1.71
CC1=Nc2ccc(Cl)cc2[C@](O)(c2ccc(C)cc2)N1CCN1CCCCC1 1.66
CC(C)[C@H](C(=O)Nc1ccc(S(=O)(=O)N(C)C)cc1)c1ccc(Cl)cc1 4.3
COc1ccc(-c2nnc3ccc(-c4cccc(C(C)C)c4)cn23)cc1OC 2.38
CC(C)=CCC/C(C)=C\CNCCN[C@H]1[C@@H]2C[C@H]3C[C@@H](C2)C[C@@H]1C3 1.66
OC[C@H]1O[C@@H](n2c3ccc(Cl)cc3c3c(-c4cc5ccccc5o4)ncnc32)[C@H](O)[C@H]1O 3.52
[H]/N=C(/N)Nc1ccc(-c2ccc(-c3ccc(N/C(N)=N/[H])cc3Cl)o2)c(Cl)c1 1.53

Initial Tl+ fluorescence quench rate, inactive:
CC(C)(C)OC(=O)N1CCN(c2nccc(-c3ccc(-c4ccc(Cl)cc4)s3)n2)CC1 1.28
Cc1cc(NC(=O)c2ccc(Oc3ccc(Cl)cc3O)o2)no1 1.11
CCCCOC(=O)Nc1cc2nc(C3CCCCC3)[nH]c2cc1N1CCCC1 1.33
C[C@H]1CCCCN1C(=O)NCCc1coc(-c2ccc(F)cc2)n1 1.06
O=C(C1CCN(c2cc(-n3cccc3)ncn2)CC1)N1CCc2ccccc2C1 1.45
CNC(=O)[C@H]1Cc2ccccc2N1C(=O)Cc1ccc(F)cc1 1.04
CNC(=O)c1cc(S(=O)(=O)N2CCN(c3ccccn3)CC2)cs1 1.07
COc1cc(C2=NCCN2)ccc1-n1cc(-c2cccc(C3=NCCN3)c2)nn1 1.15
O=C(c1[nH]nc2c1CCCC2)N1CCN(Cc2ccc3c(c2)OCO3)CC1 1.03
O=C(Cn1ccnc1[N+](=O)[O-])NCc1ccccc1 1.01
CCN(CC)CCCN1CCN(C(=O)c2cccc(-c3noc(C(F)(F)F)n3)c2)CC1 1.25
NCC[C@H](O)C(=O)N[C@@H]1C[C@H](N)[C@@H](O[C@H]2O[C@H](CN)[C@@H](O)[C@H](O)[C@H]2O)[C@H](O)[C@@H]1O[C@H]1O[C@H](CO)[C@@H](O)[C@H](N)[C@H]1O 1.02
C[C@H]1CCCN(C(=O)[C@H](C)Nc2cc(Cl)ccc2N2CCOCC2)C1 1.23
O=C(NC1CC1)c1ccc(CSCc2ccccc2Cl)o1 1.35
O=C(Nc1nc(-c2ccccn2)cs1)[C@H]1C[C@@H]1c1ccccc1F 1.41
COC(=O)C1=C(C)NC(C)=C(C(=O)OC(C)C)[C@@H]1c1cccc2nonc12 1.33
CCCNC(=O)N1CCC2(CC1)CC(=O)c1cc(C)ccc1O2 1.15
CN1CCN(c2nccc3[nH]c(-c4cccc(F)c4)cc23)CC1 1.1
O=C(Nc1cnc2ccccc2c1)c1cccc(-n2cnnn2)c1 1.26
Cc1ccccc1CN1CCC(O)(c2ccc(Cl)c(C(F)(F)F)c2)CC1 1.14
Cc1cccc(Cn2ccc(NC(=O)c3ccc4c(c3)OCO4)n2)c1 1.35
O=C(NCc1cc(Cl)cc(Cl)c1)c1c(C(F)(F)F)nc2ccccn12 1.21
CC[C@H](Sc1nc2ccccc2o1)C(=O)Nc1nccs1 1.18
Cc1ccc(-c2nc(CN(Cc3ccccn3)C(C)C)cs2)o1 1.21
CS(=O)(=O)c1cccc(-c2cnc3[nH]cc(-c4ccc(CCC(=O)O)cc4)c3c2)c1 1.09
O=C(NCCc1ccn(-c2ccccc2)n1)C1CCCCC1 1.05
CN(C(=O)c1cc2c(-c3cncnc3)cccc2[nH]1)c1ccccc1 1.12
CC(=O)Oc1ccccc1C(=O)Nc1ncc([N+](=O)[O-])s1 1.05
